From PubChem
NALP1 yeast inh – NALP1 inflammasome inhibitors in reconstituted yeast, colorimetric, S. cerevisiae, triplicate retest. S. cerevisiae NALP1/ASC/caspase-1 growth, X-gal OD620, 72 h. inhibition, % at 10 µM. actives 0.61% (n = 280,000). AID 2071, 2009; in the data active = inhibition mostly above about 24%, no sharp cut-off; inactive = mostly below about 32%
TIM10 inh – growth inhibitors of isogenic TIM10 control yeast, primary screen, counter-screen for tim10-1 yeast inhibitor project, luminescence, uHTS; actives 1.4% (n = 330,000); inhibition, % at 10 µM; S. cerevisiae TIM10 strain growth, BacTiter-Glo luminescence, 24 h;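 active = inhibition of 40% or more at the single tested concentration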;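 also: wild-type TIM10 isogenic control strain grown at permissive 25 °C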
tim23-1 inh – growth inhibitors of tim23-1 mutant yeast, primary screen, luminescence, uHTS; actives 1.3% (n = 330,000); S. cerevisiae tim23-1 growth, BacTiter-Glo luminescence, 24 h; inhibition, % at 20 µM;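 active = growth inhibition of the mutant yeast at or above 50%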;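 also: temperature-sensitive mutant grown at 25 °C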
NLRP3 yeast inh – NALP3 inflammasome inhibitors in reconstituted yeast, primary screen, luminescence, uHTS | actives 0.39% (n = 330,000) | AID 2825, 2010 | Yeast reconstituted NLRP3/ASC/caspase-1, beta-gal luminescence, 24 h | inhibition, % at 10 µM;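 active = inhibition of 50% or more; inactive = inhibition below 50%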
tim10-1 inh – growth inhibitors of tim10-1 mutant yeast, primary screen, luminescence, uHTS | S. cerevisiae tim10-1 ts strain growth, BacTiter-Glo, 24 h | actives 2.2% (n = 330,000) | AID 463190, 2010 | inhibition, % at 20 µM;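 active = inhibition of at least 40%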;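 also: mutant grown at 25 °C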
Numbers stand for hits; - = inactive; . = not tested or not shown. A selection: hits, their analogues and other compounds. The true share with any hit is near 4%.

SMILES	NALP1 yeast inh	TIM10 inh	tim23-1 inh	NLRP3 yeast inh	tim10-1 inh
CN1CCN(C(=O)C2CCC(=O)N(Cc3cccc(C(F)(F)F)c3)C2)CC1 (centres undefined)	31.9	-	-	-	-
CCc1nccn1S(=O)(=O)c1ccc(OC)c(C)c1C	34.1	-	-	-	-
Cc1cccc(/C(N)=N/OC(=O)Cc2ccccc2)c1	-	-	-	-	-
COc1ccc(CNc2ncnc3cc(Cl)ccc23)cc1OC	-	.	.	.	.
Cc1cccc(CC2CC(=O)N(c3nc4ccccc4s3)C2=O)c1 (centres undefined)	-	-	-	-	-
CCOC(=O)/C(=N/Nc1ccc(C)cc1)S(=O)(=O)c1ccc(Cl)cc1	-	-	-	-	-
O=C(CN1CCN(Cc2ccccc2F)CC1)Nc1ccccc1Cl	-	-	-	-	-
CCOc1ccccc1NC(=O)c1ccc(S(=O)(=O)N(C)C)cc1	40.9	-	-	-	-
C=CCn1c(COc2ccccc2OC)nc2ccccc21	-	-	-	-	-
Nc1ccc(/C=C/C(=O)c2ccco2)cc1	-	-	-	-	-
O=C(CCNC(=O)c1ccco1)NCCc1ccc(Cl)cc1	38.1	-	-	-	-
CCOc1ccc(/C=N/NC(=O)CSc2n[nH]c(=O)[nH]c2=O)cc1OC	-	-	-	-	-
O=C(c1ccccc1)c1c2c(cc3sc4ccccc4[n+]13)-c1cccc3cccc-2c13	58.1	.	.	.	.
Clc1cccc2c1Sc1ccccc1CC2N1CCNCC1 (centres undefined)	74.2	-	-	-	-
CC[n+]1c(/C=C2\Sc3ccccc3N2C)ccc2cccc(C)c21	100.3	.	.	.	.
Oc1ccc(Br)cc1C=Nc1ccc(Cl)cc1	-	-	-	-	-
CCCC1Cc2nc(Cl)c(C#N)cc2CO1 (centres undefined)	-	-	-	-	-
CCCC(c1nnnn1Cc1cccs1)N1CCN(C)CC1 (centres undefined)	-	-	-	-	-
O=C(NCCCl)NNc1c(Cl)cc(Cl)cc1Cl	30.7	-	-	-	-
O=C(NC1CCN(Cc2ccccc2)CC1)c1ccccc1	-	-	-	-	-
COc1ccc(NC(=O)/C(C#N)=C/c2c(C)nn(-c3ccc(F)cc3)c2Cl)cc1Cl	-	-	-	-	-
O=C(CCCN1C(=O)/C(=C/c2ccccc2Cl)SC1=S)Nc1ccccn1	-	-	-	-	-
Cc1cccc(C(=O)OCC(=O)Nc2ccc3c(c2)OCCO3)c1O	.	-	-	-	-
CN(c1ccccc1)S(=O)(=O)c1ccc(C(=O)NCc2ccccc2F)cc1	.	-	-	-	-
CCCCN1C(=O)/C(=C2\SC(N3CCCCC3)=NC2=O)c2ccccc21	-	-	-	-	-
SMILES	NALP1 yeast inh	TIM10 inh	tim23-1 inh	NLRP3 yeast inh	tim10-1 inh
CCC(C(=O)Nc1cnccn1)c1ccccc1 (centres undefined)	21.7	-	-	-	-
S=c1nc(Cc2ccc(Cl)cc2)[nH]c2ccccc12	-	-	-	-	-
O=C(NC1CC1)c1cc2cc(Br)ccc2s1	29.9	-	-	-	-
CC(NCC(O)COC1CCC(C(C)(C)C)CC1)c1ccccc1 (centres undefined)	25.2	-	-	-	-
C[C@H]1COC(=O)[C@@H](CC(=O)OC(C)(C)C)C/C=C\C[C@H](CC(=O)NCCO)C(=O)N1	.	-	-	-	-
CCCN=C1N(C)C[C@@H]2[C@@H]3C(=O)N(C)C(=O)[C@@H]3[C@](C)(C(=O)OC)N12	.	-	-	.	-
Cc1cccc(Nc2cc(C)c3c(O)cccc3n2)c1C	60.3	-	-	-	-
O=C(NC(=S)Nc1ccc2c(c1)OCO2)c1ccccc1	-	-	-	-	-
O=C(NC1CCCCC1)C(c1ccncc1)N(C(=O)c1csnn1)c1cccc(F)c1 (centres undefined)	-	-	-	-	-
Cc1cc(OC(=O)C(C)(C)C)c([N+](=O)[O-])c(=O)[nH]1	33.9	-	-	-	-
COCCCN1Cc2cccc(C(=O)O)c2C1=O	37.7	-	-	-	-
CCSc1nnc2ccc(-c3cccs3)nn12	-	-	-	-	-
CCC(=O)NC(=S)Nc1ccc(NC(=O)COc2ccc(Cl)cc2Cl)cc1	-	-	-	-	-
Cc1cccc(Nc2nc(-c3cccs3)cs2)n1	-	-	-	-	-
COc1ccccc1Cn1c(SCC(N)=O)nc2c(oc3ccccc32)c1=O	-	.	.	.	.
COc1cc(C2CC(=O)Oc3cc(C)c(Cl)c(C)c32)cc(OC)c1OC (centres undefined)	.	-	-	.	-
COc1ccc(CC(=O)NC(C)C2COc3ccccc3O2)cc1OC (centres undefined)	-	-	-	-	-
COC(=O)c1scc(C)c1N/N=C(\C)c1cc(F)c(Cl)cc1F	42.0	-	-	-	-
COc1ccc(N2CCN(C3=CC(=O)N(c4cccc(Cl)c4)C3=O)CC2)cc1	23.5	-	-	-	-
CCOC(=O)c1sc(NC(=O)c2ccc(S(=O)(=O)N(C)C)cc2)cc1C	40.7	-	-	-	-
Cc1ccccc1-c1nn(-c2ccc(F)cc2F)cc1CNCCCO	19.8	-	-	-	-
Cc1cccc(C(=O)Oc2ccccc2-c2nnco2)c1	-	-	-	-	-
CCN(CC)CCCNC(=O)c1cn(CCOC)c(=O)c2c1c1ccccc1n2C	30.6	-	-	-	-
Cc1ccc(C2(C(F)(F)F)N=C3Sc4cc(C)ccc4N3C(=O)N2)cc1 (centres undefined)	36.2	-	-	-	-
Cc1ccc(SCCNC(=S)Nc2ccc(C)c(C)c2)cc1	-	-	-	-	-
SMILES	NALP1 yeast inh	TIM10 inh	tim23-1 inh	NLRP3 yeast inh	tim10-1 inh
CCCCN(CCCC)Cc1cc2ccccc2c2c1COC2	44.2	-	-	-	-
COCCN(Cc1cc2cc(C)ccc2n2nnnc12)C(=S)Nc1ccccc1C	23.6	-	-	-	-
CC(C)CC(=O)/C(=C\c1ccc(Cl)cc1Cl)n1cncn1	111.6	.	.	.	.
O=C(CSc1nccc(=O)[nH]1)NCc1ccco1	43.2	-	-	-	-
CCCNS(=O)(=O)c1cccc(C(=O)NNC(=O)c2cc(C)oc2C)c1	.	-	-	-	-
O=c1c(-c2ccco2)[n+]([O-])c2ccccc2n1OCc1ccccc1	37.0	-	-	-	-
Cc1ccc(C)c(Cn2c(CN(C)Cc3ccccc3)nc3c2c(=O)n(C)c(=O)n3C)c1	40.2	-	-	-	-
CCOc1ccc(NC(=O)CC2CC(C)(C)OC2=O)cc1 (centres undefined)	-	-	-	-	-
